Data taken from the supplement of paper PMC6607015.
Where a name gives a salt, the structure may show the parent alone.

Tests used:
Conditions in all cases: compound concentration in added solution (µM; 5 µl added to 20 µl cells): 10; 18 h
A431 [1] = assay: LBPA endosome anti-LBPA integrated intensity (sum per cell), Z-score; higher = more LBPA staining
In short: (§1)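 Z-scores normalised in AcuityXpress are given for per-cell integrated LBPA or filipin intensity, measured whole-cell or within LBPA endosomes by MetaXpress segmentation. Cells (HeLa MZ or A431, 3,500 per well in 20 µl) were seeded onto 5 µl of 10 µM compound solution in duplicate 384-well imaging plates and fixed in 4% PFA after 18 h.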

HeLa MZ [2] = assay: as above
In short: as §1

A431 [3] = assay: whole-cell filipin (free cholesterol) integrated intensity, Z-score; higher = more cholesterol staining
In short: as §1

HeLa MZ [4] = assay: as above
In short: as §1

A431 [5] = assay: filipin (cholesterol) integrated intensity within LBPA endosomes, Z-score; higher = more cholesterol in LBPA endosomes
In short: as §1

HeLa MZ [6] = assay: as above
In short: as §1

Compound | LBPA endosome anti-LBPA integrated intensity (z-score) (A431 [1]) | LBPA endosome anti-LBPA integrated intensity (z-score) (HeLa MZ [2]) | whole-cell filipin (z-score) (A431 [3]) | whole-cell filipin (z-score) (HeLa MZ [4]) | filipin (z-score) (A431 [5]) | filipin (z-score) (HeLa MZ [6])
Cc1ccc(S(=O)(=O)NC(=O)NN2CC3CCCC3C2)cc1 (stereo unspecified) [Gliclazide] | -0.621 | -1.17 | -0.806 | -0.679 | -0.555 | -0.64
O=C1CCc2ccc(OCCCCN3CCN(c4cccc(Cl)c4Cl)CC3)cc2N1 [Aripiprazole] | 3.32 | 2.8 | 2.88 | 2.45 | 3.23 | 4.07
O=C(NCC1CCCCN1)c1cc(OCC(F)(F)F)ccc1OCC(F)(F)F (stereo unspecified) [Flecainide acetate] | 0.848 | 1.72 | 1.08 | 0.76 | 0.948 | 0.836
Cc1cn([C@H]2C[C@H](N=[N+]=[N-])[C@@H](CO)O2)c(=O)[nH]c1=O [Zidovudine, AZT] | -0.815 | -0.853 | -0.904 | 0.114 | -0.643 | -0.555
CC(=O)O[C@]1(C(C)=O)CC[C@H]2[C@@H]3C=C(C)C4=CC(=O)CC[C@]4(C)[C@H]3CC[C@@]21C [Megestrol acetate] | -0.482 | -1.05 | -0.244 | 0.402 | -0.317 | -0.342
CCOC(=O)C(C)(C)Oc1ccc(Cl)cc1 [Clofibrate] | -0.34 | -0.523 | -0.116 | -0.429 | -0.352 | -0.657
CC(C)(C)NCC(O)c1ccc(O)c(CO)c1 (stereo unspecified) [Salbutamol] | -0.288 | -0.311 | 0.022 | -0.307 | -0.535 | -0.499
CC(C)[C@H](N)C(=O)OCCOCn1cnc2c(=O)nc(N)[nH]c21 [Valacyclovir hydrochloride] | -0.418 | 0.0601 | -0.723 | -0.237 | -0.459 | -0.357
CC[C@H]1OC(=O)[C@H](C)[C@@H](O[C@H]2C[C@@](C)(OC)[C@@H](O)[C@H](C)O2)[C@H](C)[C@@H](O[C@@H]2O[C@H](C)C[C@H](N(C)C)[C@H]2O)[C@](C)(OC)C[C@@H](C)C(=O)[C@H](C)[C@@H](O)[C@]1(C)O [Clarithromycin] | -0.524 | 0.332 | -0.0542 | 0.0043 | -0.407 | -0.21
CC1CNc2c(cccc2S(=O)(=O)N[C@@H](CCCNC(=N)N)C(=O)N2CC[C@@H](C)C[C@@H]2C(=O)O)C1 (stereo partly specified) [Argatroban] | -0.429 | -0.462 | -0.724 | 0.346 | -0.455 | -0.335
C=CC[N@@+]12CC[C@@]34c5ccccc5N5/C=C6/[C@H]7C[C@H]8[C@@]9(CC[N@@+]8(CC=C)C/C7=C/CO)c7ccccc7N(/C=C(/[C@@H](C[C@@H]31)/C(=C\CO)C2)[C@H]54)[C@@H]69 [Alcuronium chloride] | -0.441 | -0.288 | 0.269 | 2.33 | -0.417 | -0.254
c1ccc2c(CC3=NCCN3)cccc2c1 [Naphazoline hydrochloride] | -0.505 | 0.993 | -0.75 | 0.085 | -0.523 | 0.0798
CC(C(=O)O)c1cccc(C(=O)c2ccccc2)c1 (stereo unspecified) [Ketoprofen] | -0.482 | -0.219 | -0.803 | -0.835 | -0.552 | -0.545
CN/C(=N\CCSCc1nc[nH]c1C)NC#N [Cimetidine] | -0.436 | -0.604 | -0.5 | -0.3 | -0.458 | -0.409
CN(C)CCN1C(=O)c2ccccc2N(C)c2ccccc21 [Dibenzepine hydrochloride] | -0.357 | 0.481 | -0.676 | -0.7 | -0.373 | 0.00611
Cc1c(Nc2ncccc2C(=O)O)cccc1C(F)(F)F [Flunixin meglumine] | -0.51 | -0.897 | -0.493 | -0.611 | -0.459 | -0.549
COc1cc(Cc2cnc(N)nc2N)cc(OC)c1OC [Trimethoprim] | -0.479 | -0.434 | -0.787 | -0.667 | -0.515 | -0.558
COc1ccccc1OCCNCC(O)COc1cccc2[nH]c3ccccc3c12 (stereo unspecified) [Carvedilol] | 4.32 | 3.72 | 2.68 | 3 | 3.9 | 5.27
CNCCc1ccccn1 [Betahistine mesylate] | -0.418 | -0.427 | -0.443 | -0.285 | -0.457 | -0.6
CC(C)OC(=O)C(C)(C)Oc1ccc(C(=O)c2ccc(Cl)cc2)cc1 [Fenofibrate] | -0.471 | -0.341 | -0.324 | -0.246 | -0.435 | -0.631
N[C@@H](Cc1cc(I)c(Oc2ccc(O)c(I)c2)c(I)c1)C(=O)O [Liothyronine] | -0.519 | 0.00578 | -0.411 | -0.281 | -0.479 | -0.592
CCCC(CCC)C(=O)O [Valproic acid] | -0.476 | 1.11 | 0.263 | 2.69 | -0.401 | -0.484
NCCC[C@H](N)CC(=O)N[C@H]1CNC(=O)[C@H]([C@H]2C[C@H](O)NC(N)=N2)NC(=O)/C(=C/NC(N)=O)NC(=O)[C@H](CO)NC(=O)[C@H](CO)NC1=O [Viomycin sulfate] | -0.57 | -1.06 | -0.305 | -0.46 | -0.563 | -0.474

Compound | LBPA endosome anti-LBPA integrated intensity (z-score) (A431 [1]) | LBPA endosome anti-LBPA integrated intensity (z-score) (HeLa MZ [2]) | whole-cell filipin (z-score) (A431 [3]) | whole-cell filipin (z-score) (HeLa MZ [4]) | filipin (z-score) (A431 [5]) | filipin (z-score) (HeLa MZ [6])
CCC(=O)O[C@]1(C(=O)SCF)[C@H](C)C[C@H]2[C@@H]3C[C@H](F)C4=CC(=O)C=C[C@]4(C)[C@@]3(F)[C@@H](O)C[C@@]21C [Fluticasone propionate] | -0.0811 | 0.00943 | 0.193 | -0.0272 | -0.0798 | -0.437
Cc1ccc(C(=O)c2ccc(CC(=O)O)n2C)cc1 [Tolmetin sodium salt dihydrate] | -0.35 | -0.0177 | -0.301 | -0.429 | -0.412 | -0.483
COC(=O)C1=C(C)NC(C)=C(C(=O)OC)C1c1ccccc1[N+](=O)[O-] [Nifedipine] | -0.346 | -0.877 | -0.739 | -0.61 | -0.513 | -0.614
CC(=O)O[C@H]1C[C@@H]2CC[C@@H]3[C@H](CC[C@@]4(C)[C@H]3C[C@H]([N+]3(C)CCCCC3)[C@@H]4OC(C)=O)[C@@]2(C)C[C@@H]1N1CCCCC1 [Vecuronium bromide] | -0.413 | 0.00655 | 0.0669 | -0.181 | -0.445 | -0.215
O=C(Nc1cccc2c(=O)cc(-c3nnn[nH]3)oc12)c1ccc(OCCCCc2ccccc2)cc1 [Pranlukast] | -0.507 | -1.1 | -0.413 | -0.657 | -0.501 | -0.637
CCn1cc(C(=O)O)c(=O)c2ccc(C)nc21 [Nalidixic acid sodium salt] | -0.59 | -0.884 | -0.346 | -0.298 | -0.467 | -0.567
CC(=O)Nc1ccc(O)cc1 [Acetaminophen] | -0.388 | 0.0073 | -0.156 | -0.518 | -0.48 | -0.412
CNC1(C)C2CCC(C2)C1(C)C (stereo unspecified) [Mecamylamine hydrochloride] | -0.608 | -1.35 | -0.41 | -0.324 | -0.495 | -0.557
O=C(N[C@H](CO)[C@H](O)c1ccc([N+](=O)[O-])cc1)C(Cl)Cl [Chloramphenicol] | -0.509 | -0.731 | -0.952 | -1.01 | -0.558 | -0.762
CC(C)C(=O)c1c(C(C)C)nn2ccccc12 [Ibudilast] | -0.434 | -0.686 | 0.153 | -0.112 | -0.402 | -0.704
CC(C)(O)c1ccccc1CC[C@@H](SCC1(CC(=O)O)CC1)c1cccc(/C=C/c2ccc3ccc(Cl)cc3n2)c1 [Montelukast] | -0.42 | 0.903 | -0.0363 | 0.0687 | -0.415 | -0.392
OC(CCN1CCCCC1)(c1ccccc1)C1CC2C=CC1C2 (stereo unspecified) [Biperiden hydrochloride] | 1.21 | 1.45 | -0.251 | -0.585 | 0.329 | 0.363
CN1CCN(CCCN2c3ccccc3Sc3ccc(Cl)cc32)CC1 [Prochlorperazine dimaleate] | 2.82 | 1.36 | 0.00438 | -0.198 | 1.66 | 1.98
c1ccc2c(c1)CCCC2C1=NCCN1 (stereo unspecified) [Tetrahydrozoline hydrochloride] | -0.429 | 1.07 | -0.35 | 0.315 | -0.366 | 0.0856
Cc1cc(-n2c(=O)[nH]c(=O)n(C)c2=O)ccc1Oc1ccc(SC(F)(F)F)cc1 [Toltrazuril] | -0.328 | 0.612 | -0.109 | 0.0439 | -0.337 | -0.457
CCN1CCCC1CNC(=O)c1cc(S(=O)(=O)CC)c(N)cc1OC (stereo unspecified) [Amisulpride] | -0.554 | -0.244 | -0.77 | -0.754 | -0.543 | -0.453
COC1=CC(=O)C[C@@H](C)[C@]12Oc1c(Cl)c(OC)cc(OC)c1C2=O [Griseofulvin] | -0.41 | -0.867 | -0.73 | -1.73 | -0.468 | -0.516
CCN(CC)CCOC(=O)C(c1ccccc1)C1CCCCC1 (stereo unspecified) [Drofenine hydrochloride] | 1.02 | 2.6 | 1.05 | 0.772 | 1.02 | 1.12
CN(C)[C@@H]1C(O)=C(C(N)=O)C(=O)[C@@]2(O)C(O)=C3C(=O)c4c(O)ccc(Cl)c4[C@@H](O)[C@H]3C[C@@H]12 [Demeclocycline hydrochloride] | -0.567 | -1.25 | -0.566 | -1.1 | -0.465 | -0.672
O=C(O)c1cc(/N=N/c2ccc(S(=O)(=O)Nc3ccccn3)cc2)ccc1O [Sulfasalazine] | -0.338 | 0.849 | 0.0767 | 1.46 | -0.515 | -0.277
CCN(CC)C(=O)Nc1ccc(OCC(O)CNC(C)(C)C)c(C(C)=O)c1 (stereo unspecified) [Celiprolol HCl] | 0.0633 | 0.456 | -0.229 | -0.152 | -0.388 | -0.405
NC[C@H]1CC[C@H](C(=O)O)CC1 [Tranexamic acid] | -0.452 | -0.543 | -0.422 | -0.896 | -0.524 | -0.663
CC[N+](CC)(CC(=O)Nc1c(C)cccc1C)Cc1ccccc1 [Denatonium benzoate] | -0.32 | -0.985 | -0.241 | -0.0671 | -0.379 | -0.548
